Calls of active or inactive are those of the source. How the calls were made is not given here.
These compounds were tested on HIV-1 nucleocapsid protein NCp7 (binding to TG oligonucleotide) (assay: HIV Nucleocapsid (AID 346;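 further: potency is for inhibitors that block NC binding and lower polarization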)). Conditions: HIV-1 NC / fluorescein-TGTGTGTG probe, fluorescence polarization.
Outline: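 Fluorescence polarization binding of 100 nM HIV-1 NC to 10 nM fluorescein-labelled TG4xF oligonucleotide. Buffer was Hepes pH 7.5 with 250mM NaCl, 1uM ZnCl2, TCEP and 2-mercaptoethanol. Compounds were incubated 1 hr at room temperature before the read.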
In the case of `CN1CCC2(CC1)CCN(C(=O)c1cccc(F)c1)CC2`, the Potency is reported as > 20 µM (inactive).
`O=c1c(-c2cccs2)nc2cncnc2n1-c1ccccc1` was tested, and the Potency was 18.2 µM (inactive).
`COc1ccccc1CN1CC2(CCN(C(=O)c3cccc(F)c3)CC2)C1` was tested, and the Potency was > 20 µM (inactive).
In the case of `O=C(c1cccc(F)c1)N1CCC[C@@]2(CCN(Cc3ccncc3)C2)C1`, the Potency is reported as > 20 µM (inactive).
In the case of `COCCn1c(=O)c(-c2cccc(C#N)c2)nc2cnc(Nc3ccccc3)nc21`, the Potency is reported as 5.18 µM (active).
With `CN(C)c1ncc2nc(-c3ccccc3)c(=O)n(-c3ccccc3)c2n1` the Potency was > 20 µM (inactive).
In the case of `c1csc(CNc2ncncc2-c2ccc3c(c2)OCO3)c1`, the Potency is reported as > 20 µM (inactive).
For `c1csc(CNc2cc(-c3ccoc3)ncn2)c1`, the Potency was > 20 µM (inactive).
`c1nc(NC2CC2)c2cc(-c3ccoc3)ccc2n1` was tested, and the Potency was > 20 µM (inactive).
In the case of `COc1ccccc1CN1CCCC2(CCN(C(=O)c3ccncc3)CC2)C1`, the Potency is reported as > 20 µM (inactive).
In the case of `COCC(=O)N1CCC2(CCCN(c3ccccc3)C2)CC1`, the Potency is reported as > 20 µM (inactive).
For `COc1ccc(-c2nc3cnc(N4CCNCC4)nc3n(Cc3cccs3)c2=O)cc1`, the Potency was > 20 µM (inactive).
With `Cn1cccc1C(=O)N1CCC2(CCCN(Cc3ccc(C#N)cc3)C2)CC1` the Potency was > 20 µM (inactive).
In the case of `N#CCCn1c(=O)cnc2cnc(OCc3ccccc3)nc21`, the Potency is reported as > 20 µM (inactive).
`COc1ccccc1CN1CC[C@@]2(CCCN(C(=O)c3cccc(F)c3)C2)C1` was tested, and the Potency was > 20 µM (inactive).
For `O=C(c1csnn1)N1CCC[C@@]2(CCN(C(c3ccccc3)c3ccccc3)C2)C1`, the Potency was > 20 µM (inactive).
With `COc1ccc(C(=O)N2CCC3(CCN(C(=O)Nc4cccc(F)c4)CC3)CC2)cc1` the Potency was > 20 µM (inactive).
For `O=C(c1cc(C(F)(F)F)cc(C(F)(F)F)c1)N1CCC2(CC1)CN(c1ccncc1)C2`, the Potency was > 20 µM (inactive).
For `Cn1c(=O)c(-c2ccccc2)nc2cnc(N3CCNCC3)nc21`, the Potency was > 20 µM (inactive).
`O=S(=O)(c1ccccc1)N1CCC[C@@]2(CCN(c3ccccc3)C2)C1` was tested, and the Potency was > 20 µM (inactive).
In the case of `Cc1cnc(CNc2cc(-c3ccc4c(c3)OCO4)ncn2)cn1`, the Potency is reported as > 20 µM (inactive).
For `Cc1cnc(CNc2ccnc(-c3ccccc3Cl)n2)cn1`, the Potency was > 20 µM (inactive).
In the case of `CN1CCN(c2ncc3ncc(=O)n(-c4ccccc4)c3n2)CC1`, the Potency is reported as > 20 µM (inactive).
In the case of `COc1cccc(Cn2c(=O)c(C)nc3cnc(N4CCNCC4)nc32)c1`, the Potency is reported as > 4 µM (inactive).

From PubChem BioAssay (NCATS)
Potency means the concentration at half of the fitted maximal effect.
